Measured values published in PubChem BioAssay (Tox21).
Values without a mark were called inactive. Results filed as inconclusive are left out. Entries that show only a call come without a potency. Active and inactive are the calls of the source. Unless noted, the call rests on the fitted dose curve; in most records, active means well fitted curve in the direction sought with a large enough effect in the repeat runs; inconclusive means weak or mixed curves; inactive means no such curve, though single readings can be large; an effect the other way counts as inactive or inconclusive.

How the values were obtained:
[1] = A CellTox Green Cytotoxicity Assay to monitor cytotoxicity in HEK293 cells - 8 hour (AID 1224884); further: nearly all actives have a fitted effect of over 35% in size
Summary of the method: (§1)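 HEK293 cells, 600/well, were preincubated 5 hours and then exposed to compounds at 37 C for up to 40 hours. A cell-impermeant cyanine dye staining dead-cell DNA was read by fluorescence at 0, 8, 16, 24, 32 and 40 h time points.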

[2] = qHTS RealTime-Glo MT Cell Viability Assay in HepG2 cells - 16 hour (AID 1224885); further: nearly all actives have a fitted effect of over 50% in size
Summary of the method: (§2)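 Real-time, nonlytic viability: 600 HepG2 cells/well mixed with NanoLuc enzyme plus prosubstrate; 5 h settle, compound (DMSO) added by pintool; luminescence monitored over 40 h at 37 C.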

[3] = qHTS RealTime-Glo MT Cell Viability Assay in HEK293 cells - 24 hour (AID 1224886); further: top concentration of the series differs between compounds; nearly all actives have a fitted effect of over 50% in size
Summary of the method: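 Cells + reagent dispensed (600 cells/well, HEK293) → 5 h at 37 C/5% CO2 → 23 nL compound in DMSO pinned → 40 h at 37 C → luminescence read at 0, 8, 16, 24, 32, 40 h.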

[4] = qHTS RealTime-Glo MT Cell Viability Assay in HEK293 cells - 8 hour (AID 1224887); further: top concentration of the series differs between compounds; nearly all actives have a fitted effect of over 50% in size
Summary of the method: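 600 cells/well were plated with the nonlytic NanoLuc/prosubstrate reagent, pre-incubated 5 h, then given 23 nL of compound in DMSO. Incubation at 37 C for 40 h, with luminescence from viable-cell-reduced substrate read repeatedly from 0 h.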

[5] = qHTS RealTime-Glo MT Cell Viability Assay in HepG2 cells - 0 hour (AID 1224889); further: nearly all actives have a fitted effect of over 50% in size
Summary of the method: as §2

[6] = A CellTox Green Cytotoxicity Assay to monitor cytotoxicity in HepG2 cells - 8 hour (AID 1224890); further: nearly all actives have a fitted effect of over 45% in size
Summary of the method: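 HepG2 cells, 600/well, preincubated 5 h with CellTox Green dye, then exposed to Tox21 compounds in DMSO at 37 C for up to 40 h. Dead-cell DNA fluorescence read at the indicated time point.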

[7] = qHTS assay to identify small molecule antagonists of the estrogen receptor alpha (ER-alpha) signaling pathway using the BG1 cell line in the presence of 0.1 nM 17-beta-estradiol - cell viability counter screen (AID 1259241); further: nearly all actives have a fitted effect of over 40% in size
Summary of the method: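 Measures cytotoxicity alongside the ER-alpha antagonist readout: VM7Luc4E2 cells, charcoal-stripped serum, 0.1 nM 17beta-estradiol final, 22 hr compound incubation at 37C, CellTiter-Fluor fluorescence.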

[8] = qHTS assay to identify small molecule antagonists of the androgen receptor (AR) signaling pathway using the MDA cell line in the presence of 0.5 nM R1881 - cell viability counter screen (AID 1259242); further: nearly all actives have a fitted effect of over 45% in size
Summary of the method: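 MDA-kb2 cells (MMTV-luciferase, AR/GR responsive) were treated with compounds plus 0.5 nM R1881 (final) for 16 hr at 37C, 0% CO2. Viability was then read in the same wells as live-cell protease fluorescence (CellTiter-Fluor, 30 min).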

[9] = biological target: Androgen receptor (Homo sapiens) (UniProt P10275); experiment: qHTS assay to identify small molecule antagonists of the androgen receptor (AR) signaling pathway using the MDA cell line in the presence of 0.5 nM R1881 (AID 1259243); further: nearly all actives have a fitted effect of over 50% in size
Chain of Androgen receptor (Homo sapiens) (P10275 whole entry, looked up): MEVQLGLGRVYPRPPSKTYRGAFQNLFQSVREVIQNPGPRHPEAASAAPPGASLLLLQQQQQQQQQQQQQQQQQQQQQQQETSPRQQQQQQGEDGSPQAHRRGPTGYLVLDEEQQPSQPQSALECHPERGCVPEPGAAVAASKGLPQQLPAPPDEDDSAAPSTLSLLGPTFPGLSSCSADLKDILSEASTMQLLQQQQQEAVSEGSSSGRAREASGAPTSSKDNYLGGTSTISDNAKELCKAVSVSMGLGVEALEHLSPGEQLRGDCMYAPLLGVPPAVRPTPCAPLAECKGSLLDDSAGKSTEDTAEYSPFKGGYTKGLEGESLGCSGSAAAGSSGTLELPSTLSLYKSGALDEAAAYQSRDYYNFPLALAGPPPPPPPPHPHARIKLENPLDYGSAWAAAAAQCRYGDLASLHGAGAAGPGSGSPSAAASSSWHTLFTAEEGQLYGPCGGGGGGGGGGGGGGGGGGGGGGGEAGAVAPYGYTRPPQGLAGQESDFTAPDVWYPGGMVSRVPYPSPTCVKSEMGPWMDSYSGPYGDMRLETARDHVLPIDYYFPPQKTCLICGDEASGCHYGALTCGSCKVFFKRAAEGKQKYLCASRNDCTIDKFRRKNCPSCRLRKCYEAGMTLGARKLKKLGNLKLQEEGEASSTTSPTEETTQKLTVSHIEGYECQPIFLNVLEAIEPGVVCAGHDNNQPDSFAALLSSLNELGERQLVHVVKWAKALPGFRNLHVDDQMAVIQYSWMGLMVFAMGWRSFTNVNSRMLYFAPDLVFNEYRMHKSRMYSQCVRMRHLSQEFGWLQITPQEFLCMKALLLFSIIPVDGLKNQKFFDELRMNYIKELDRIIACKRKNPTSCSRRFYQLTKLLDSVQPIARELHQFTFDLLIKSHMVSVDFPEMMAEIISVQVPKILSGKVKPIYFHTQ
Summary of the method: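 MDA-kb2 cells (MMTV-luciferase, responsive to AR and GR) at 3,000/well, rested 5 h at 37C, 0% CO2, then given compounds plus 0.5 nM R1881 (final) for 16 hr. Luciferase read with ONE-Glo after 30 min at room temperature.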

[10] = qHTS assay to identify small molecule HDAC inhibitors (AID 1259364); further: top concentration of the series differs between compounds; nearly all actives have a fitted effect of over 45% in size
Summary of the method: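 Wild-type HCT-116 cells, plated overnight at 37 C, exposed to compounds 2 hr at 37 C; luminogenic HDAC-Glo substrate then added 30 min at room temperature. Luminescence reports relative endogenous class I/II HDAC activity.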

[11] = qHTS assay to identify small molecule HDAC inhibitors - cell viability counter screen (AID 1259365)
Summary of the method: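 Following a 2hr exposure of overnight-plated wild-type HCT-116 cells to DMSO-delivered compounds, CellTiter-Glo was added and luminescence recorded after 30min at room temperature.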

[12] = qHTS assay to identify small molecule agonists of the sonic hedgehog signaling (Shh) pathway - cell viability counter screen (AID 1259366); further: nearly all actives have a fitted effect of over 50% in size
Summary of the method: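 After a 4hr attachment at 37C, NIH/3T3 cells bearing an integrated Gli1-driven luciferase reporter were dosed with compounds. Treatment lasted 24hr, with the final hour including CellTiter-Fluor for a fluorescence viability measurement.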

[13] = qHTS assay to identify small molecule antagonists of the sonic hedgehog signaling (Shh) pathway - cell viability counter screen (AID 1259367); further: nearly all actives have a fitted effect of over 55% in size
Summary of the method: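 Seed 3T3 Gli1-Luc cells at 2,000 per well; incubate 4 hr; add compound in DMSO, then conditioned medium; incubate at 37C with 5% CO2; add CellTiter-Fluor after 23 hr; read fluorescence 1 hr later.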

[14] = qHTS assay to identify small molecule agonists of the sonic hedgehog signaling (Shh) pathway (AID 1259368; calls by dose curve;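 further: NIH/3T3-derived 3T3Gli1-Luc cells carrying a stable Gli1-driven firefly luciferase reporter; series mostly up to about 92 µM; nearly all actives have a fitted effect of over 15% in size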)
Summary of the method: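 NIH/3T3-derived 3T3Gli1-Luc cells with stably integrated Gli1-driven firefly luciferase, 2,000 cells/well, compounds added after 4 hr. Incubated 24 hr at 37C, 5% CO2; luminescence read after 30 min with luciferase reagent at room temperature.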

[15] = qHTS assay to identify small molecule antagonists of the sonic hedgehog signaling (Shh) pathway (AID 1259369; calls by dose curve; further: nearly all actives have a fitted effect of over 45% in size; further: potency means the concentration at half of the fitted maximal effect)
Summary of the method: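 NIH/3T3-derived Gli1-Luc reporter cells plated 4 h, dosed with compound, then stimulated with conditioned medium for 24 h at 37 C. Firefly luciferase luminescence read after 30 min with detection reagent at room temperature.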

[16] = biological target: Estrogen receptor beta (Homo sapiens) (UniProt Q92731); experiment: qHTS assay to identify small molecule antagonists of the estrogen receptor beta (ER-beta) signaling pathway (AID 1259378; active means well fitted inhibition curve with a large enough effect in the signal ratio in the repeat runs, not every such curve was filed as active; the % refers to the signal ratio)
Chain of Estrogen receptor beta (Homo sapiens) (Q92731 whole entry, looked up): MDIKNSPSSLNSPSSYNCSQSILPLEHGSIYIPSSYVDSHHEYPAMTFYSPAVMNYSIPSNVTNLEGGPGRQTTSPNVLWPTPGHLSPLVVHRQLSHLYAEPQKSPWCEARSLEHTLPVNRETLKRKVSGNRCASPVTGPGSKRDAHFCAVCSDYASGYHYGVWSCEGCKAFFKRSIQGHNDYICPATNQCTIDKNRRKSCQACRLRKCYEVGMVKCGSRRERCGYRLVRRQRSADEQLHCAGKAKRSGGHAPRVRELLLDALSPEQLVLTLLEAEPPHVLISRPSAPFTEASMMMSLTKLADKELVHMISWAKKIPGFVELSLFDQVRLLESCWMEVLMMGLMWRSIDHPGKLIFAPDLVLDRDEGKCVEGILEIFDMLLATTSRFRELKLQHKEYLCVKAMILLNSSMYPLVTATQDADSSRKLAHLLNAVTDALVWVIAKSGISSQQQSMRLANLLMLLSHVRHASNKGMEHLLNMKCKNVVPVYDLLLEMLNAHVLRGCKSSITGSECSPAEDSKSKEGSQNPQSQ
Summary of the method: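 ER-beta-UAS-bla HEK293T cells in 2% charcoal-stripped FBS medium treated with compound plus 1nM final 17-beta-estradiol for 16 hr at 37C. Beta-lactamase reporter read by FRET substrate fluorescence after 2 hours at room temperature.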

[17] = biological target: Estrogen receptor (Homo sapiens) (UniProt P03372); experiment: qHTS assay to identify small molecule antagonists of the estrogen receptor alpha (ER-alpha) signaling pathway using the BG1 cell line in the presence of 0.1 nM 17-beta-estradiol (AID 1259244); further: nearly all actives have a fitted effect of over 50% in size
Chain of Estrogen receptor (Homo sapiens) (P03372 whole entry, looked up): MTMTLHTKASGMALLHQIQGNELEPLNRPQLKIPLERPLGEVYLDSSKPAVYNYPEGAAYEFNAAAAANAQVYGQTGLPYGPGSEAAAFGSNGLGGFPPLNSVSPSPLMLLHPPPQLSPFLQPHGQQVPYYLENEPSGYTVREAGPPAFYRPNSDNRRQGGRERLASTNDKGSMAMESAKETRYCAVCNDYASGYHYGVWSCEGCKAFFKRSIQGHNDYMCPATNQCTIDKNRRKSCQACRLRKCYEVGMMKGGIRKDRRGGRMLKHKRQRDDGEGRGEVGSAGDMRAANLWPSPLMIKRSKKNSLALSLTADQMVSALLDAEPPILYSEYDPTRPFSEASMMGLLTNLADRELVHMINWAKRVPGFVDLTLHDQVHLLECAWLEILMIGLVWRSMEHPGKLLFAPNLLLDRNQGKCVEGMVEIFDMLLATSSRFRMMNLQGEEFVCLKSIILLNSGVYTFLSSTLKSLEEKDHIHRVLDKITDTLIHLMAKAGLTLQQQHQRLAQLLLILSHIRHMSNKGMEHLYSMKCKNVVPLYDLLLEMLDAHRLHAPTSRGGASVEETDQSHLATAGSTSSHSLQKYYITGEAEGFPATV
Summary of the method: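 VM7Luc4E2 cells (endogenous full-length ER-alpha, 4×ERE-luciferase), kept 5 days in phenol red-free, charcoal-stripped FBS medium; 4,000 cells/well. Compounds added with 0.1 nM (final) 17beta-estradiol, 22 hr at 37C; luminescence read with ONE-Glo after 30 min.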

[18] = biological target: Estrogen receptor beta (Homo sapiens) (UniProt Q92731); experiment: qHTS assay to identify small molecule agonists of the estrogen receptor beta (ER-beta) signaling pathway (AID 1259377; active means well fitted activation curve with a large enough effect in the signal ratio in the repeat runs, not every such curve was filed as active; the % refers to the signal ratio)
Summary of the method: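 In HEK293T cells bearing a UAS-beta-lactamase reporter under ER-beta control, DMSO-delivered compounds were incubated for 16 hr at 37C. Activity was detected as fluorescence 2 hours after LiveBLAzer B/G FRET substrate addition.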

[19] = A CellTox Green Cytotoxicity Assay to monitor cytotoxicity in HEK293 cells - 16 hour (AID 1224888); further: nearly all actives have a fitted effect of over 35% in size
Summary of the method: as §1

SMILES: CCCCCCCCCCCCS(=O)(=O)Cl
- cytotoxicity increase [1]: -0.511% [at 15.8 µM]
- activity change, negative = cytotoxic [2]: 1.02% [at 15.8 µM]
- activity change, negative = cytotoxicity [3]: 12.2% [at 15.8 µM]
- activity change, negative = cytotoxicity [4]: 8.12% [at 15.8 µM]
- activity change, negative = cytotoxicity [5]: -8.49% [at 15.8 µM]
- cytotoxicity increase [6]: -21% [at 15.8 µM]
- activity change, negative = cytotoxicity [7]: -4% [at 19 µM]
- viability change, negative = cytotoxic [8]: -2.53% [at 19 µM]
- activity, negative = inhibition [9]: 0.127% [at 19 µM]
- activity change, negative = inhibition [10]: -0.19% [at 19 µM]
- activity change, negative = cytotoxicity [11]: -1.8% [at 19 µM]
- viability change, negative = cytotoxic [12]: -2.48% [at 19 µM]
- viability change, negative = cytotoxic [13]: -1.82% [at 19 µM]
- activity change [14]: 0.0807% [at 18.9 µM, active compounds read high]
- activity change, negative = inhibition [15]: 18.4% [at 19 µM]
- activity, negative = inhibition [16]: -20.1% [at 19 µM]

SMILES: CCc1cccc(CC)c1
- Potency [1]: inactive
- Potency [2]: inactive
- Potency [3]: inactive
- Potency [4]: inactive
- Potency [5]: inactive
- Potency [6]: inactive
- Potency [7]: inactive
- Potency [8]: inactive
- Potency [9]: inactive
- Potency [17]: inactive
- Potency [10]: inactive
- Potency [11]: inactive
- Potency [12]: inactive
- Potency [13]: inactive
- Potency [14]: inactive
- Potency [15]: inactive
- outcome [18]: inactive
- Potency [16]: inactive

SMILES: O=C(c1ccccc1)c1ccc(Cl)cc1
- Potency [1]: inactive
- Potency [2]: inactive
- Potency [3]: inactive
- Potency [4]: inactive
- Potency [19]: inactive
- Potency [5]: inactive
- Potency [6]: inactive
- Potency [7]: inactive
- Potency [8]: inactive
- Potency [17]: inactive
- Potency [10]: inactive
- Potency [11]: inactive
- Potency [14]: inactive

SMILES: O=C1OC(=O)c2cc(-c3ccc4c(c3)C(=O)OC4=O)ccc21
- Potency [1]: inactive
- Potency [2]: inactive
- Potency [3]: inactive
- Potency [4]: inactive
- Potency [19]: inactive
- Potency [5]: inactive
- Potency [6]: inactive
- Potency [7]: inactive
- Potency [8]: inactive
- Potency [17]: inactive
- Potency [11]: inactive
- Potency [14]: inactive
- Potency [15]: 17.2 µM (active)
- outcome [18]: inactive

SMILES: Cn1ccnc1
- Potency [1]: inactive
- Potency [2]: inactive
- Potency [3]: inactive
- Potency [4]: inactive
- Potency [19]: inactive
- Potency [5]: inactive
- Potency [6]: inactive
- Potency [7]: inactive
- Potency [8]: inactive
- Potency [17]: inactive
- Potency [11]: inactive
- Potency [12]: inactive
- Potency [13]: inactive
- Potency [14]: inactive
- Potency [15]: inactive
- outcome [18]: inactive
- Potency [16]: inactive

SMILES: C/C=C/C(=O)OCC(C)C
- Potency [1]: inactive
- Potency [2]: inactive
- Potency [3]: inactive
- Potency [4]: inactive
- Potency [5]: inactive
- Potency [6]: inactive
- Potency [7]: inactive
- Potency [8]: inactive
- Potency [9]: inactive
- Potency [17]: inactive
- Potency [10]: inactive
- Potency [11]: inactive
- Potency [12]: inactive
- Potency [13]: inactive
- Potency [14]: inactive
- Potency [15]: inactive
- outcome [18]: inactive
- Potency [16]: inactive
